# TDP43 rescue: qHTS of TDP-43 Inhibitors | Potency, µM (series often up to 46.1 µM), without a hit: top-dose growth rescue (activation), usual class: activators | 410,000 compounds, 1.8% hits | AID 652104, 2013 | TDP-43 expressing yeast growth rescue, BacTiter-Glo, 24 h; further: % of control where 0% means no effect; nearly all actives have a fitted effect of over 50% in size
#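 Cell-based yeast growth screen: TDP-43 expression induced in galactose, inoculum OD600=0.02 after raffinose pregrowth to mid-log. Read-out BacTiter-Glo luminescence at 24 hr, 30 deg C; inhibition of toxicity seen as signal increase.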
# Abeta rescue: qHTS for compounds that reverse cellular toxicity of Amyloid beta (A-beta) peptide in yeast: Primary Screen. 410,000 compounds, 0.063% hits. yeast expressing A-beta42, growth rescue, OD600, 48 h; response scale: 0% DMSO, 100% iron-clioquinol control. Potency, µM (highest dose often 46.1 µM), most hits filed as activators. AID 1347071, 2019; further: nearly all actives have a fitted effect of over 55% in size
#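 Growth rescue measured by 600 nm absorbance after 48 h yeast culture at 30 C with compound. Values normalized between DMSO and an equimolar ferric chloride plus clioquinol control.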
# aSyn rescue: qHTS of alpha-syn Inhibitors; Yeast expressing alpha-synuclein, growth rescue, BacTiter-Glo, 24 h; Potency, µM (doses to about 46.1 µM), for the others: at the top dose growth rescue (activation), most hits filed as activators; 370,000 compounds, 0.14% hits; AID 652106, 2013; further: % of control where 0% means no effect; nearly all actives have a fitted effect of over 65% in size
#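 Rescue of yeast growth: cells expressing toxic alpha-synuclein, induced in galactose at OD600 0.02, incubated with compound 24 h at 30 C. ATP luminescence quantified growth; inhibitors of toxicity appear as activators.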
# FUS suppressor: qHTS for Suppressors of FUS Proteinopathy: Primary screen using FUS-linked yeast assay | 390,000 compounds, 0.24% hits | Potency, µM (highest dose often 76.6 µM), usual class: activators | S. cerevisiae FUS-expressing, growth rescue, OD600, 24 h;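 further: plate controls were DMSO vehicle for no effect and reference control for full effect; nearly all actives have a fitted effect of over 55% in size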
#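 Toxicity suppression screen in FUS-yeast. Cells induced with 2% galactose, starting OD 0.005, treated 24hr at 30C with compounds at multiple final concentrations; growth by OD600.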
# Mito fusion act: qHTS Assay for Small Molecule Inhibitors of Mitochondrial Division or Activators of Mitochondrial Fusion; S. cerevisiae fusion-defective mutant growth rescue, CellTiterGlo 48 h; 320,000 compounds, 0.23% hits; Potency, µM (highest dose often 46.1 µM), for inactives: at the highest dose growth rescue (activation), usual class: activators; further: % of control where 0% means no effect; nearly all actives have a fitted effect of over 45% in size
#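 Temperature-sensitive fusion-defective S. cerevisiae (e.g. fzo1-1, mgm1-5) were grown with compound in YPEG medium (3% ethanol, 3% glycerol) for 48 hours at 37C. Growth rescue was measured as viability by CellTiterGlo luminescence after 10 minutes at ambient.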
# * hit, by the source's call; i = inactive; ? = inconclusive; nt = no result given; [ ] = another dose, or the depositor's remark. A selection: hits, their analogues and other compounds. The true share with any hit is near 2.2%. The call rests on the fitted dose curve; in most records, active means well fitted curve in the direction sought with a large enough effect; inconclusive means small, poorly fitted or top-dose-only effect, or another doubt; inactive means no such curve, though single readings can be large; an effect the other way counts as inactive or inconclusive. Potency means the concentration at half of the fitted maximal effect.
SMILES,TDP43 rescue,Abeta rescue,aSyn rescue,FUS suppressor,Mito fusion act
O=C(C1COc2ccccc2O1)N1CCN(c2ccccc2)CC1 (stereo not given),25µM*,?,1%,i,2%
COc1ccccc1-c1noc2ncnc(Nc3ccccc3C)c12,?,i,-2%,i,3%
COc1ccc(C(=O)N/N=C(\c2ccccc2)c2ccccn2)cc1,22µM*,i,-25%,nt,6%
CCOC(=O)n1c(=O)n(Cc2ccc(Cl)cc2Cl)c2ccccc21,22µM*,i[9.22 µM],19%,i,22%
O=C(NCc1nc2ccccc2[nH]1)C1=C[C@H](c2ccccc2)C[C@H](OCc2ccc(CO)cc2)O1,22%,i,3%,i,-5%
CCOc1ccc(/C=C2/Sc3ccc(C(=O)N4CCOCC4)cc3N(C)C2=O)cc1OC,15%,i,15%,i,-5%
CC1(C)N=C(SCC(=O)Nc2ccc(Cl)cc2Cl)C(c2ccccc2)=N1,23%,i,-13%,i,4%
Cc1ccc(-c2nnc(C3CCN(S(=O)(=O)c4ccc(C)c(C)c4)CC3)o2)cc1,?,i,nt,i,nt
COc1cccc(C(=O)/C=C/c2ccc(OCC#N)c(OC)c2)c1,20µM*,i,?,i,2%
Cc1nc(N2CCN(c3ccccc3)CC2)nc2c1C(=O)CCC2,13µM*,i,23%,i,22%
O=C1c2ccccc2NC(c2cn[nH]c2-c2ccccc2)N1O (stereo not given),14%,i,-4%,nt,5%
CCCc1ccc(S(=O)(=O)Nc2ccc(C)c(NS(C)(=O)=O)c2)cc1,-21%,i,-5%,i,5.6µM*
O=C1COc2ccccc2N1Cc1ccc(Cl)cc1,20µM*,i,26%,i,1%
Brc1ccc(-c2csc3ncnc(-n4nnc5ccccc54)c23)cc1,?,i,-3%,nt,13µM*
COC(=O)c1ccc2nc(-c3ccc(F)cc3)c(Cc3ccccc3OC)n2c1,22µM*,i,-11%,i,nt
O=C(CSc1nccn1Cc1ccccc1)Nc1nc2ccccc2s1,12%,i,18%,i,nt
COc1cccc(/C=C/c2ccc3ccccc3[n+]2C)c1OC,nt,nt,-25%,nt,nt
C/C(=N/NC(=O)c1ccc(C(C)(C)C)cc1)c1ccccn1,14µM*,i,?,i,nt
Cc1sc2nc(-c3ccncc3)[nH]c(=O)c2c1-c1ccccc1,nt,nt,nt,nt,13%
CCCCCCCC(=O)NNC(=O)c1ccc([N+](=O)[O-])cc1,7%,i,2%,i,7%
CCCCn1c(=O)c(C(=O)OCC)c(O)c2ccccc21,16µM*,i,7%,?,18%
Cc1cc(NC(=O)COc2cc(F)cc(F)c2)n(-c2ccccc2)n1,nt,nt,nt,i,nt
Fc1ccc2nc(Nc3nc4cc5c(cc4s3)OCO5)sc2c1,11%,i,-13%,i,9%
O=C(CSCc1ccccc1)Nc1cc([N+](=O)[O-])ccc1F,11µM*,i,4%,i,-7%
COc1ccc2nc(N(Cc3cccnc3)C(=O)Cc3ccccc3)sc2c1,32µM*,i,nt,i,nt
SMILES,TDP43 rescue,Abeta rescue,aSyn rescue,FUS suppressor,Mito fusion act
COc1ccc(C2CC(c3ccccc3)=NN2C(=O)COC(=O)c2cccnc2)cc1 (stereo not given),-6%,i,0%,nt,19%
C[C@@H]1CCN(C2CC2)S(=O)(=O)c2c(cccc2N2CC[C@H](O)C2)O1,nt,nt,nt,i,nt
CCCCCCCSc1nsc(N)n1,13µM*,i,-15%,i,?
COc1cccc(/C=C2\CCc3ccccc3C2=O)c1,0%,i,-3%,i,-24%
CCC1Nc2ncnc(N3CCc4ccccc4C3)c2N(Cc2ccc(Br)cc2)C1=O (stereo not given),35µM*,i,?,?,nt
O=C(NCCNc1ccc([N+](=O)[O-])cc1C(F)(F)F)c1ccccc1F,20µM*,i,15%,i,-5%
COc1ccc(N2CCN(c3ncnc4c3nc3n4CCCCC3)CC2)cc1,16%,i,nt,i,nt
COc1ccc(NC(=O)CSc2nc3sc4c(c3c(=O)n2-c2ccc(OC)cc2)CCN(C)C4)cc1,4%,i,-1%,?,-7%
CC(C)(C)OC(=O)N1O[C@H]2CC1[C@@H]1[C@@H]2N=NN1CCc1ccncc1,13%,i,-6%,i,nt
OCCc1ccc(O)c(-n2nc3ccccc3n2)c1,?,i,3%,i,-3%
NC(=O)[C@H](Cc1cc2ccccc2s1)NC(=O)[C@@H]1CC2(CC(c3cccc(NC(=O)[C@@H]4CCC(=O)N4)c3)=NO2)CN1C(=O)c1ccccc1 (stereo not given in full),-7%,i,3%,35µM*,-1%
Cc1ccc(CNC(=O)c2ccc(N3CCC4(CC3)CC(c3cccc(Br)c3)=NO4)c(N)c2)cc1,4%,i,4%,18µM*,7%
Cc1cc(Cl)nc2nc(Cl)ccc12,nt,nt,-4%,nt,nt
CNc1c(C(=O)O)ccc2c1C(=O)c1ccccc1C2=O,-9%,i,-7%,i,-3%
COCCNC(=O)c1c(-c2ccccc2)c(-c2ccccc2)nn(C)c1=O,-4%,i,nt,?,nt
Cc1ccc2nc(SCc3nc(-c4ccc(Cl)cc4)no3)[nH]c2c1,?,i,nt,i,nt
Cc1ccc(N=Cc2ccc[nH]2)c(O)c1,-23%,i,-2%,35µM*,-1%
CCCCn1c(SCc2nc3ccccc3s2)nc2ccccc2c1=O,?,i,6%,nt,-3%
OCCC1CN(Cc2nc(-c3ccccc3)cs2)CCN1Cc1ccc(F)cc1 (stereo not given),6%[9.22 µM],i,1%,i,11µM*
COc1ccc(-c2[nH]c(-c3ccc4c(c3)OCO4)nc2-c2ccccc2)cc1,16µM*,i,-18%,?,-6%
CCOc1ccc(C(=O)Nc2ccc(N3CCCC3)cc2)cc1,-12%,i,-10%,35µM*,-5%
Cc1ccc(NC(=O)Cn2c(=O)n(-c3ccccc3)c(=O)c3ccc(C(=O)NCc4ccc5c(c4)OCO5)cc32)cc1,-7%,i,-2%,i,nt
c1coc(-c2nnc3sc(C4CCCCC4)nn23)c1,18µM*,i,-15%,i,7%
O=C1C(=Cc2ccccn2)CCc2ccccc21,18µM*,i,1%,i,nt
Cc1ccc2nc(-c3ccc(N=Nc4cc(S(=O)(=O)O)c5ccccc5c4O)cc3)sc2c1S(=O)(=O)O,nt,nt,-41%,nt,nt

# Screening results (PubChem)
